Rows were chosen to be rich in hits. Some 17% of all compounds tested hit in one or more screens of this group.
TGFb inhibitor: TGF-b pathway inhibition | HepG2 CAGA-GFP TGF-b/SMAD3 reporter, GFP fluorescence, 18 h; TGF-beta stimulated, 500 pg/mL final | Potency, µM (series often up to 46.1 µM), most hits filed as inhibitors | 410,000 tested, 1.2% active; further: nearly all actives have a fitted effect of over 65% in size
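Per well, imaged GFP fluorescence of HEPG2 CAGA-GFP cells gives the signal; cells get compound, then TGF-beta (500 pg/mL final), 18 h at 37 degrees C; %Activity versus -TGF-beta and +DMSO controls.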
HepG2 viability: HepG2 cytotoxicity, counter-screen for TGF-b inhibitors; 410,000 tested, 0.76% active; Potency, µM (doses to about 46.1 µM), most hits filed as cytotoxic; HepG2 CAGA-GFP viability, ATP luminescence, 18 h
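HepG2 CAGA-GFP cells (1000/well, DMEM with 1% FBS) received compound, then TGF-beta at 500 pg/mL final, and were incubated 18 hours at 37 degrees C. Viability was read by CellTiter-Glo luminescence. Media-only wells were set as complete cell-killing and DMSO as no toxicity.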
ATXN2 expr inh: ATXN2 expression inhibition. HEK-293 ATXN2-luciferase reporter, luminescence, 24 h. Potency, µM (top dose mostly 57 µM), actives largely listed as inhibitors. 360,000 tested, 0.72% active. AID 1745845; further: nearly all actives have a fitted effect of over 55% in size
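qHTS (up to 57 uM final) was run with 24 h compound exposure of reporter cells at 37 °C. Each well was multiplexed: SteadyGlo luminescence measured ATXN2-luciferase expression after a fluorogenic Gly-Phe-AFC viability readout (25 uM final).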
S2 tox: viability counter-screen for ATXN expression inhibitors; 400,000 tested, 0.49% active; Potency, µM (doses to about 56.7 µM), usual class: cytotoxic; AID 651635; S2 cells (HEK-293 line with an ATXN2-luciferase reporter) viability, CellTiter-Fluor protease fluorescence, 24 h; further: nearly all actives have a fitted effect of over 40% in size
TDP1 cell CPT: growth inhibition of DT40 Tdp1-/-;hTDP1 cells with camptothecin (screen for TDP1 inhibitors); Potency, µM (highest dose often 46.2 µM), hits mostly inhibitors; chicken DT40 Tdp1-/-;hTDP1 cells + 20 nM CPT, ATP luminescence, 48 h; 420,000 tested, 12% active; further: nearly all actives have a fitted effect of over 55% in size
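Chicken DT40 Tdp1-/- cells stably complemented with human TDP1 were seeded at 400 cells/well in medium containing 20 nM camptothecin, exposed to pin-transferred compounds, and grown at 37 °C for at least 48 hr. Viability was read as ATP luminescence.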
TDP1 cell noCPT: qHTS for Inhibitors of human tyrosyl-DNA phosphodiesterase 1 (TDP1): qHTS in cells in absence of CPT | 420,000 tested, 15% active | Potency, µM (series often up to 46.2 µM), actives largely listed as inhibitors | DT40 Tdp1-/- hTDP1 cells, no CPT, ATP luminescence, 48 h; further: nearly all actives have a fitted effect of over 55% in size
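A cellular qHTS used chicken DT40 cells lacking endogenous Tdp1 but carrying stably transfected human TDP1. Compounds were applied without camptothecin, and cell growth kinetics were judged by ATP-dependent luminescence after ≥48 hr.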
A number is an active result; . = inactive; ? = inconclusive; / = no result shown; [ ] = another dose, or the depositor's remark. The call rests on the fitted dose curve; in most records, active means well fitted curve in the direction sought with a large enough effect; inconclusive means small, poorly fitted or top-dose-only effect, or another doubt; inactive means no such curve, though single readings can be large; an effect the other way counts as inactive or inconclusive.

SMILES | TGFb inhibitor | HepG2 viability | ATXN2 expr inh | S2 tox | TDP1 cell CPT | TDP1 cell noCPT
Cc1ccc(NC(=O)c2ccc(NC(=O)N3CCSc4nc(C)cc(C)c43)cc2)c(Cl)c1 | ? | . | / | / | ? | .
O=C(O)C1C(=O)NCC1c1ccccc1 (stereo not given) | . | . | . | . | . | .
COC(=O)c1cc(NC(=O)c2ccc(-c3ccccc3)cc2)ccc1Cl | . | . | . | . | . | .
Cc1ccc(NC(=O)Cn2cnc(C(=O)Nc3ccc(C)c(C)c3)n2)cc1C | . | . | . | . | . | .
CC(=O)c1ccc(NC(=O)CSc2nnc3c(n2)[nH]c2ccccc23)cc1 | . | . | . | . | ? | 16µM
CCOc1ccc(N(C(=O)c2ccc(C)cc2)S(=O)(=O)c2ccc3c(c2)n(C)c(=O)n3C)cc1 | . | . | . | . | . | ?
CCOC(=O)c1[nH]c(C)c(C(=O)OCC(=O)Nc2sc3c(c2C#N)CCCCC3)c1C | . | . | . | . | . | .
CCOC(=O)c1c(NC(=S)Nc2cccc(C)c2)sc2c1CC(C)(C)SC2 | ? | . | . | . | ? | ?
O=C(NN=Cc1ccccc1OC(F)F)c1ccc(NS(=O)(=O)c2cccs2)cc1 | . | . | . | . | ? | ?
Cc1cccc(NC(=O)Cn2c(=O)n(CC3CCC(C(=O)NCCc4ccccc4)CC3)c(=O)c3ccccc32)c1 (stereo not given) | . | . | . | . | 18µM | ?
O=C1C=C(c2cnc3ccccc3c2)C[C@@H](c2ccc3c(c2)OCO3)C1 | . | . | ? | ? | 21µM | ?
Nc1ccc(CCNc2ncnc3c2ncn3[C@@H]2O[C@H](CO)[C@@H](O)[C@H]2O)cc1 | . | . | . | . | . | ?
O=C(c1ccc2nccnc2c1)N1CCN(c2ccccc2)CC1 | . | . | . | . | . | .
O=[N+]([O-])c1ccc(O)c(/C=N/Nc2ccccn2)c1 | ? | . | 2.8µM | . | 1.3µM | 1.5µM
O=C1C(=Cc2ccccc2[N+](=O)[O-])Cc2ccccc21 | 13µM | 18µM | / | ? | 2.6µM | 3.3µM
Cc1ccc(S(=O)(=O)NC(CC(C)C)C(=O)NCC(c2ccco2)N2CCCCC2)cc1 (stereo not given) | . | . | . | . | 23.1µM | ?
COc1cc(C(=O)NC2CCN(C)CC2)ccc1Nc1ncc2c(n1)N(CCc1ccccc1)CCC(=O)N2C | ? | . | . | . | 23µM | 15µM
CN(c1ccccc1)c1ccc(/C=C/[N+](=O)[O-])cc1 | ? | 7.9µM | . | / | 23µM | 21µM
CC(=O)c1ccc(-c2ccc([C@H]3[C@@H]4C=CCC[C@@]4(C)C(=O)N3Cc3ccccc3)c(F)c2)cc1 | ? | . | ? | . | 20.6µM | 16.4µM
COCCOC(=O)C1=C(C)N=C2SCCC(=O)N2C1c1ccc(OCc2ccccc2)c(OC)c1 (stereo not given) | . | . | . | . | . | .
O=C(Nc1ccc(F)cc1)C1CCN(c2ncnc3c2nc2n3CCCCC2)CC1 | ? | . | / | . | ? | 18.4µM
Cc1cc(C)c(Cn2c3ccccc3c3cnn(CC(=O)NC4CCC(C)CC4)c(=O)c32)c(C)c1 (stereo not given) | . | . | . | . | 13µM | ?
O=C(NCCCN1CCN(Cc2ccccc2)CC1)C1CCN(c2nnc(-n3cccc3)s2)CC1 | . | . | . | . | ? | 26µM
CCc1nc2c(OCc3ccc(C(F)(F)F)cc3)cccn2c1N(C)C(=O)c1ccncc1 | ? | . | . | . | 16.4µM | 16.4µM
Cc1ccc(OCc2ccc(C(=O)NN)o2)cc1C | . | . | / | . | . | .
CC(C)n1c(=O)c2oc3ccccc3c2n(CC(=O)Nc2ccccc2Cl)c1=O | . | . | / | / | . | ?
Cc1ccc(Cl)c(OCCN2CCc3ccccc3C2)c1 | . | . | / | . | ? | 23µM
COc1cc(-c2noc(C)c2C#Cc2ccccn2)cc(OC)c1OC | ? | . | . | ? | 0.651µM | 1.03µM
COc1ccc(C(C)=O)c(O)c1 | / | / | 15µM | / | ? | .
CCOC(=O)c1ccc(Nc2cc(-c3ccccc3)nc(C)n2)cc1 | . | . | . | . | . | ?
